# Source: paper PMC11006913
# Numbering of substitutions follows the chain as printed.
# Tests used:
# Assay in all cases: PBM; 200 nM protein, PBS
# Details in all cases: dsDNA, one strand shown
# HOXA4 [1] = molecular target: HOXA4 (Homo sapiens, UniProt Q00056 201-287, W262R)
# HOXA4 [2] = molecular target: HOXA4 (Homo sapiens, UniProt Q00056 201-287, R217L)
# ALX3 [3] = molecular target: ALX3 (Homo sapiens, UniProt O95076 139-225, N203Q)
# NKX2-6 [4] = molecular target: T1, NKX2-6 (Homo sapiens, UniProt A6NCS4 118-204)
# T1 sequence: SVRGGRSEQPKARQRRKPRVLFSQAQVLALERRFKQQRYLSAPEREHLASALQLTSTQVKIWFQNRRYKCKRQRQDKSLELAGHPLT
# HOXA4 [5] = molecular target: HOXA4 (Homo sapiens, UniProt Q00056 201-287)
# ALX3 [6] = molecular target: ALX3 (Homo sapiens, UniProt O95076 139-225)
# ALX3 [7] = molecular target: ALX3 (Homo sapiens, UniProt O95076 139-225, L168Q)
# NKX2-6 [8] = molecular target: T2, NKX2-6 (Homo sapiens, UniProt A6NCS4 118-204, F151L)
# T2 sequence: T1 sequence with F34L
# ALX3 [9] = molecular target: ALX3 (Homo sapiens, UniProt O95076 139-225, L168V)
# HOXA4 [10] = molecular target: HOXA4 (Homo sapiens, UniProt Q00056 201-287, W262F)
# ALX3 [11] = molecular target: ALX3 (Homo sapiens, UniProt O95076 139-225, N203S)
# MSX2 [12] = molecular target: MSX2 (Homo sapiens, UniProt P35548 130-214, R199I)
# MSX2 [13] = molecular target: MSX2 (Homo sapiens, UniProt P35548 130-214)
# MSX2 [14] = molecular target: MSX2 (Homo sapiens, UniProt P35548 130-214, F161Y)
# ALX4 = ALX4 (Homo sapiens, UniProt Q9H161 200-286, Q225E)
# HOXD13 [15] = molecular target: HOXD13 (Homo sapiens, UniProt P35453 263-343, T313R)
# HOXD13 [16] = molecular target: HOXD13 (Homo sapiens, UniProt P35453 263-343)
# HOXD13 [17] = molecular target: HOXD13 (Homo sapiens, UniProt P35453 263-343, T313A)
# HOXC9 = HOXC9 (Homo sapiens, UniProt P31274 178-260, R222W)
# PITX2 = PITX2 (Homo sapiens, UniProt Q99697 72-157)
# HOXA2 [18] = molecular target: HOXA2 (Homo sapiens, UniProt O43364 129-215, R185T)
# HOXA2 [19] = molecular target: HOXA2 (Homo sapiens, UniProt O43364 129-215, R185K)
# HOXA2 [20] = molecular target: HOXA2 (Homo sapiens, UniProt O43364 129-215, Y150S)
# HOXA2 [21] = molecular target: HOXA2 (Homo sapiens, UniProt O43364 129-215)
# HOXB6 [22] = molecular target: HOXB6 (Homo sapiens, UniProt P17509 132-218, K202E)
# HOXB6 [23] = molecular target: HOXB6 (Homo sapiens, UniProt P17509 132-218)
# Sequence of HOXB6 (Homo sapiens, UniProt P17509 132-218) (P17509 132-218): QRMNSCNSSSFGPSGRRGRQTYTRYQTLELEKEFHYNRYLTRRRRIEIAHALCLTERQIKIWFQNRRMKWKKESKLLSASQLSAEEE
# Sequence of HOXA4 (Homo sapiens, UniProt Q00056 201-287, W262F) (Q00056 201-287 W262F): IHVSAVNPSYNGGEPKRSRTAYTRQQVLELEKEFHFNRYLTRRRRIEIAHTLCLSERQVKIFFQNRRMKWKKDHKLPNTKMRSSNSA
# Sequence of HOXA4 (Homo sapiens, UniProt Q00056 201-287, W262R) (Q00056 201-287 W262R): as the sequence (Q00056 201-287 W262F) above, with F62R counted along it
# Sequence of HOXA4 (Homo sapiens, UniProt Q00056 201-287) (Q00056 201-287): as the sequence (Q00056 201-287 W262F) above, with F62W counted along it
# Sequence of HOXA4 (Homo sapiens, UniProt Q00056 201-287, R217L) (Q00056 201-287 R217L): as the sequence (Q00056 201-287 W262F) above, with R17L, F62W counted along it
# Sequence of HOXD13 (Homo sapiens, UniProt P35453 263-343) (P35453 263-343): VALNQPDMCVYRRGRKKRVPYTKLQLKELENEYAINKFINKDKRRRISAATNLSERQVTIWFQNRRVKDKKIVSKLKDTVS
# Sequence of ALX3 (Homo sapiens, UniProt O95076 139-225, N203S) (O95076 139-225 N203S): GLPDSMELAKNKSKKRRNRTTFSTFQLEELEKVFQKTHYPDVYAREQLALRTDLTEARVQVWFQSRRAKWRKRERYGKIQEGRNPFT
# Sequence of ALX3 (Homo sapiens, UniProt O95076 139-225, N203Q) (O95076 139-225 N203Q): as the sequence (O95076 139-225 N203S) above, with S65Q counted along it
# Sequence of ALX3 (Homo sapiens, UniProt O95076 139-225, L168V) (O95076 139-225 L168V): as the sequence (O95076 139-225 N203S) above, with L30V, S65N counted along it
# Sequence of MSX2 (Homo sapiens, UniProt P35548 130-214) (P35548 130-214): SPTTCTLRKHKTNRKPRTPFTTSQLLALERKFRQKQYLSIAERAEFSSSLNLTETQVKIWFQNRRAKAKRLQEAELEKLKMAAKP
# Sequence of MSX2 (Homo sapiens, UniProt P35548 130-214, F161Y) (P35548 130-214 F161Y): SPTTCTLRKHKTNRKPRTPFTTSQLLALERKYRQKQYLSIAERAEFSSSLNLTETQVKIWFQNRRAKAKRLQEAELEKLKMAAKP
# Sequence of MSX2 (Homo sapiens, UniProt P35548 130-214, R199I) (P35548 130-214 R199I): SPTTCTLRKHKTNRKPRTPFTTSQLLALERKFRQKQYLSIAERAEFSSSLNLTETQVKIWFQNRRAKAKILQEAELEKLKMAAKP
# Sequence of ALX3 (Homo sapiens, UniProt O95076 139-225) (O95076 139-225): as the sequence (O95076 139-225 N203S) above, with S65N counted along it
# Sequence of HOXD13 (Homo sapiens, UniProt P35453 263-343, T313R) (P35453 263-343 T313R): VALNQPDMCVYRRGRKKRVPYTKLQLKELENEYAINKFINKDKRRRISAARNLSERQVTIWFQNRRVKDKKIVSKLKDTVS
# Sequence of HOXD13 (Homo sapiens, UniProt P35453 263-343, T313A) (P35453 263-343 T313A): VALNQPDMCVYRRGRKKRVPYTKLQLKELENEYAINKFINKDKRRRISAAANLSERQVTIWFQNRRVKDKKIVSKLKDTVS
# Sequence of ALX3 (Homo sapiens, UniProt O95076 139-225, L168Q) (O95076 139-225 L168Q): as the sequence (O95076 139-225 N203S) above, with L30Q, S65N counted along it
# Sequence of HOXA2 (Homo sapiens, UniProt O43364 129-215, R185T) (O43364 129-215 R185T): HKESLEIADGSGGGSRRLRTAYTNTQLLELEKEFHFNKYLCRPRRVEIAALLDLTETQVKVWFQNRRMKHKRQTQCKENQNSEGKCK
# Sequence of ALX4 (Q9H161 200-286 Q225E): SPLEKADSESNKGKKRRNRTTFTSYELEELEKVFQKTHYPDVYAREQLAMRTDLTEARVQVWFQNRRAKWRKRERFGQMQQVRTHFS
# Sequence of HOXC9 (P31274 178-260 R222W): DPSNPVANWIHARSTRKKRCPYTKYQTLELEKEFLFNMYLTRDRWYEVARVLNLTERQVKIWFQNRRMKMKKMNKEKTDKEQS
# Sequence of HOXB6 (Homo sapiens, UniProt P17509 132-218, K202E) (P17509 132-218 K202E): as the sequence (P17509 132-218) above, with K71E counted along it
# Sequence of HOXA2 (Homo sapiens, UniProt O43364 129-215, R185K) (O43364 129-215 R185K): as the sequence (O43364 129-215 R185T) above, with T57K counted along it
# Sequence of HOXA2 (Homo sapiens, UniProt O43364 129-215, Y150S) (O43364 129-215 Y150S): as the sequence (O43364 129-215 R185T) above, with Y22S, T57R counted along it
# Sequence of HOXA2 (Homo sapiens, UniProt O43364 129-215) (O43364 129-215): as the sequence (O43364 129-215 R185T) above, with T57R counted along it
sequence,measurement,setting,value
ACCCCCCG,binding signal,HOXA4 [1],"9.65 upbm affinity estimate (log intensity, higher = more binding, comparable within an allelic series)"
same,binding signal,HOXA4 [2],"9.8 upbm affinity estimate (log intensity, higher = more binding, comparable within an allelic series)"
same,binding signal,ALX3 [3],"7.72 upbm affinity estimate (log intensity, higher = more binding, comparable within an allelic series)"
same,binding signal,NKX2-6 [4],"9.16 upbm affinity estimate (log intensity, higher = more binding, comparable within an allelic series)"
same,binding signal,HOXA4 [5],"9.93 upbm affinity estimate (log intensity, higher = more binding, comparable within an allelic series)"
same,binding signal,ALX3 [6],"7.75 upbm affinity estimate (log intensity, higher = more binding, comparable within an allelic series)"
same,binding signal,ALX3 [7],"7.65 upbm affinity estimate (log intensity, higher = more binding, comparable within an allelic series)"
same,binding signal,NKX2-6 [8],"9.07 upbm affinity estimate (log intensity, higher = more binding, comparable within an allelic series)"
same,binding signal,ALX3 [9],"7.57 upbm affinity estimate (log intensity, higher = more binding, comparable within an allelic series)"
same,binding signal,HOXA4 [10],"9.7 upbm affinity estimate (log intensity, higher = more binding, comparable within an allelic series)"
same,binding signal,ALX3 [11],"7.73 upbm affinity estimate (log intensity, higher = more binding, comparable within an allelic series)"
CCCGGTCG,binding signal,HOXA4 [1],"9.67 upbm affinity estimate (log intensity, higher = more binding, comparable within an allelic series)"
same,binding signal,HOXA4 [2],"9.77 upbm affinity estimate (log intensity, higher = more binding, comparable within an allelic series)"
same,binding signal,MSX2 [12],"9.45 upbm affinity estimate (log intensity, higher = more binding, comparable within an allelic series)"
same,binding signal,NKX2-6 [4],"9.06 upbm affinity estimate (log intensity, higher = more binding, comparable within an allelic series)"
same,binding signal,HOXA4 [5],"9.88 upbm affinity estimate (log intensity, higher = more binding, comparable within an allelic series)"
same,binding signal,MSX2 [13],"9.4 upbm affinity estimate (log intensity, higher = more binding, comparable within an allelic series)"
same,binding signal,NKX2-6 [8],"9.02 upbm affinity estimate (log intensity, higher = more binding, comparable within an allelic series)"
same,binding signal,MSX2 [14],"9.41 upbm affinity estimate (log intensity, higher = more binding, comparable within an allelic series)"
same,binding signal,HOXA4 [10],"9.76 upbm affinity estimate (log intensity, higher = more binding, comparable within an allelic series)"
GCTGCTCC,binding signal,HOXA4 [1],"9.76 upbm affinity estimate (log intensity, higher = more binding, comparable within an allelic series)"
same,binding signal,HOXA4 [2],"9.74 upbm affinity estimate (log intensity, higher = more binding, comparable within an allelic series)"
same,binding signal,MSX2 [12],"9.39 upbm affinity estimate (log intensity, higher = more binding, comparable within an allelic series)"
same,binding signal,HOXA4 [5],"9.73 upbm affinity estimate (log intensity, higher = more binding, comparable within an allelic series)"
same,binding signal,MSX2 [13],"9.4 upbm affinity estimate (log intensity, higher = more binding, comparable within an allelic series)"
same,binding signal,MSX2 [14],"9.41 upbm affinity estimate (log intensity, higher = more binding, comparable within an allelic series)"
same,binding signal,HOXA4 [10],"9.78 upbm affinity estimate (log intensity, higher = more binding, comparable within an allelic series)"
CAATAAAG,binding signal,HOXA4 [1],"10.4 upbm affinity estimate (log intensity, higher = more binding, comparable within an allelic series)"
same,binding signal,ALX4,"10.7 upbm affinity estimate (log intensity, higher = more binding, comparable within an allelic series)"
same,binding signal,HOXD13 [15],"10.8 upbm affinity estimate (log intensity, higher = more binding, comparable within an allelic series)"
same,binding signal,HOXD13 [16],"11.9 upbm affinity estimate (log intensity, higher = more binding, comparable within an allelic series)"
same,binding signal,HOXA4 [5],"11.7 upbm affinity estimate (log intensity, higher = more binding, comparable within an allelic series)"
same,binding signal,HOXD13 [17],"11.7 upbm affinity estimate (log intensity, higher = more binding, comparable within an allelic series)"
same,binding signal,HOXC9,"11.1 upbm affinity estimate (log intensity, higher = more binding, comparable within an allelic series)"
GCGGTCAC,binding signal,HOXA4 [1],"9.83 upbm affinity estimate (log intensity, higher = more binding, comparable within an allelic series)"
same,binding signal,HOXA4 [2],"9.77 upbm affinity estimate (log intensity, higher = more binding, comparable within an allelic series)"
same,binding signal,PITX2,"7.97 upbm affinity estimate (log intensity, higher = more binding, comparable within an allelic series)"
same,binding signal,HOXA4 [5],"9.75 upbm affinity estimate (log intensity, higher = more binding, comparable within an allelic series)"
same,binding signal,HOXA4 [10],"9.9 upbm affinity estimate (log intensity, higher = more binding, comparable within an allelic series)"
ATCCCCCC,binding signal,HOXA4 [1],"9.64 upbm affinity estimate (log intensity, higher = more binding, comparable within an allelic series)"
same,binding signal,HOXA2 [18],"7.17 upbm affinity estimate (log intensity, higher = more binding, comparable within an allelic series)"
same,binding signal,HOXA4 [2],"9.49 upbm affinity estimate (log intensity, higher = more binding, comparable within an allelic series)"
same,binding signal,ALX3 [3],"7.65 upbm affinity estimate (log intensity, higher = more binding, comparable within an allelic series)"
same,binding signal,HOXA2 [19],"10.1 upbm affinity estimate (log intensity, higher = more binding, comparable within an allelic series)"
same,binding signal,HOXA4 [5],"9.5 upbm affinity estimate (log intensity, higher = more binding, comparable within an allelic series)"
same,binding signal,ALX3 [6],"7.91 upbm affinity estimate (log intensity, higher = more binding, comparable within an allelic series)"
same,binding signal,ALX3 [7],"7.61 upbm affinity estimate (log intensity, higher = more binding, comparable within an allelic series)"
same,binding signal,ALX3 [9],"7.58 upbm affinity estimate (log intensity, higher = more binding, comparable within an allelic series)"
same,binding signal,HOXA2 [20],"10.4 upbm affinity estimate (log intensity, higher = more binding, comparable within an allelic series)"
same,binding signal,HOXA4 [10],"9.46 upbm affinity estimate (log intensity, higher = more binding, comparable within an allelic series)"
same,binding signal,ALX3 [11],"7.67 upbm affinity estimate (log intensity, higher = more binding, comparable within an allelic series)"
same,binding signal,HOXA2 [21],"7.3 upbm affinity estimate (log intensity, higher = more binding, comparable within an allelic series)"
AGAAGGGG,binding signal,HOXA4 [1],"9.84 upbm affinity estimate (log intensity, higher = more binding, comparable within an allelic series)"
same,binding signal,HOXA4 [2],"9.53 upbm affinity estimate (log intensity, higher = more binding, comparable within an allelic series)"
same,binding signal,HOXD13 [15],"9.5 upbm affinity estimate (log intensity, higher = more binding, comparable within an allelic series)"
same,binding signal,HOXD13 [16],"9.51 upbm affinity estimate (log intensity, higher = more binding, comparable within an allelic series)"
same,binding signal,HOXA4 [5],"9.57 upbm affinity estimate (log intensity, higher = more binding, comparable within an allelic series)"
same,binding signal,HOXD13 [17],"9.57 upbm affinity estimate (log intensity, higher = more binding, comparable within an allelic series)"
same,binding signal,HOXA4 [10],"9.68 upbm affinity estimate (log intensity, higher = more binding, comparable within an allelic series)"
CATTAACG,binding signal,HOXA4 [1],"10.6 upbm affinity estimate (log intensity, higher = more binding, comparable within an allelic series)"
same,binding signal,HOXB6 [22],"9.9 upbm affinity estimate (log intensity, higher = more binding, comparable within an allelic series)"
same,binding signal,HOXA4 [2],"11.8 upbm affinity estimate (log intensity, higher = more binding, comparable within an allelic series)"
same,binding signal,HOXA4 [5],"13.6 upbm affinity estimate (log intensity, higher = more binding, comparable within an allelic series)"
same,binding signal,HOXA4 [10],"11.4 upbm affinity estimate (log intensity, higher = more binding, comparable within an allelic series)"
same,binding signal,HOXB6 [23],"11.6 upbm affinity estimate (log intensity, higher = more binding, comparable within an allelic series)"
